Experimental data from PubChem BioAssay AID1159580 (chemical genetic matrix, 2015).
Screen size: about 5,500 compounds; about 2,000 (36%) were called active. Not shown: some 18% with an inconclusive outcome. Cut-off read from the data, not from the text of the source: active = normalized growth mostly below about 0.91 (no sharp cut-off); inconclusive = no clear call, values can overlap the other calls; inactive = mostly above about 0.92. The list shows a part of the results.

Experiment: chemical genetic growth profiling, strain panel (AID 1159580);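 note: tested at 20 µM; growth read once vehicle control cultures reached saturation at 30 °C; 1 = growth at the plate median or of vehicle wells; lower values mean less growth of the strain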
Settings: growth OD

Measured: normalized growth

O=c1c(-c2ccc3c(c2)OCO3)coc2cc(O)ccc12
inactive: S. cerevisiae deletion strains, locus YJR043C, strain POL32, stronger effect = lower value 1 | S. cerevisiae deletion strains, locus YJR075W, strain HOC1, stronger effect = lower value 1.02 | S. cerevisiae deletion strains, locus YKL009W, strain mrt4, stronger effect = lower value 0.963 | S. cerevisiae deletion strains, locus YKL068W, stronger effect = lower value 0.994 | S. cerevisiae deletion strains, locus YKL085W, strain MDH1 (second series), stronger effect = lower value 0.995 | S. cerevisiae deletion strains, locus YKL085W, strain MDH1, stronger effect = lower value 0.995 | S. cerevisiae deletion strains, locus YKL160W, strain elf1, stronger effect = lower value 0.983 | S. cerevisiae deletion strains, locus YKL190W, strain CNB1, stronger effect = lower value 1 | S. cerevisiae deletion strains, locus YKR001C, strain vps1, stronger effect = lower value 0.969 | S. cerevisiae deletion strains, locus YKR026C, strain gcn3, stronger effect = lower value 0.98 | S. cerevisiae deletion strains, locus YKR091W, strain srl3, stronger effect = lower value 0.998 | S. cerevisiae deletion strains, locus YLL001W, strain dnm1, stronger effect = lower value 0.977 | S. cerevisiae deletion strains, locus YLL026W, stronger effect = lower value 0.989 | S. cerevisiae deletion strains, locus YLL041C, strain sdh2, stronger effect = lower value 0.995 | S. cerevisiae deletion strains, locus YLR027C, strain aat2, stronger effect = lower value 0.987 | S. cerevisiae deletion strains, locus YLR039C, strain RIC1, stronger effect = lower value 0.969 | S. cerevisiae deletion strains, locus YLR058C, strain SHM2, stronger effect = lower value 0.994 | S. cerevisiae deletion strains, locus YLR102C, strain apc9, stronger effect = lower value 0.987 | S. cerevisiae deletion strains, locus YLR221C, strain rsa3, stronger effect = lower value 0.994 | S. cerevisiae deletion strains, locus YLR258W, strain gsy2, stronger effect = lower value 0.981 | S. cerevisiae deletion strains, locus YLR262C, strain YPT6 (second series), stronger effect = lower value 0.957 | S. cerevisiae deletion strains, locus YLR262C, strain YPT6, stronger effect = lower value 0.994 | S. cerevisiae deletion strains, locus YLR268W, strain sec22, stronger effect = lower value 0.981 | S. cerevisiae deletion strains, locus YLR320W, strain mms22, stronger effect = lower value 0.957 | S. cerevisiae deletion strains, locus YLR330W, strain CHS5, stronger effect = lower value 1 | S. cerevisiae deletion strains, locus YLR342W, strain FKS1 (second series), stronger effect = lower value 0.981 | S. cerevisiae deletion strains, locus YLR342W, strain FKS1, stronger effect = lower value 0.98 | S. cerevisiae deletion strains, locus YLR357W, strain rsc2, stronger effect = lower value 0.965 | S. cerevisiae deletion strains, locus YLR370C, strain arc18, stronger effect = lower value 1 | S. cerevisiae deletion strains, locus YLR371W, strain rom2, stronger effect = lower value 0.981 | S. cerevisiae deletion strains, locus YLR384C, strain iki3, stronger effect = lower value 0.971 | S. cerevisiae deletion strains, locus YLR418C, strain cdc73, stronger effect = lower value 0.984 | S. cerevisiae deletion strains, locus YML016C, strain PPZ1, stronger effect = lower value 0.985 | S. cerevisiae deletion strains, locus YML032C, strain rad52, stronger effect = lower value 0.969 | S. cerevisiae deletion strains, locus YML120C, strain ndi1, stronger effect = lower value 0.995 | S. cerevisiae deletion strains, locus YML124C, strain tub3, stronger effect = lower value 0.976 | S. cerevisiae deletion strains, locus YMR058W, strain fet3, stronger effect = lower value 1 | S. cerevisiae deletion strains, locus YMR078C, strain ctf18, stronger effect = lower value 0.967 | S. cerevisiae deletion strains, locus YMR125W, strain sto1, stronger effect = lower value 0.986 | S. cerevisiae deletion strains, locus YMR129W, stronger effect = lower value 0.997 | S. cerevisiae deletion strains, locus YMR205C, strain PFK2, stronger effect = lower value 0.978 | S. cerevisiae deletion strains, locus YMR223W, strain ubp8, stronger effect = lower value 0.976 | S. cerevisiae deletion strains, locus YMR231W, strain pep5, stronger effect = lower value 1 | S. cerevisiae deletion strains, locus YMR263W, strain SAP30, stronger effect = lower value 1.01 | S. cerevisiae deletion strains, locus YMR307W, strain GAS1, stronger effect = lower value 0.974 | S. cerevisiae deletion strains, locus YNL067W, strain RPL9B, stronger effect = lower value 1.03 | S. cerevisiae deletion strains, locus YNL071W, strain lat1, stronger effect = lower value 0.996 | S. cerevisiae deletion strains, locus YNL128W, strain TEP1, stronger effect = lower value 1.02 | S. cerevisiae deletion strains, locus YNL153C, strain GIM3, stronger effect = lower value 1.01 | S. cerevisiae deletion strains, locus YNL209W, strain ssb2, stronger effect = lower value 0.987 | S. cerevisiae deletion strains, locus YNL233W, strain BNI4, stronger effect = lower value 0.997 | S. cerevisiae deletion strains, locus YNL248C, strain rpa49, stronger effect = lower value 0.987 | S. cerevisiae deletion strains, locus YNL250W, strain rad50, stronger effect = lower value 0.989 | S. cerevisiae deletion strains, locus YNL271C, strain bni1, stronger effect = lower value 0.992 | S. cerevisiae deletion strains, locus YNL298W, strain CLA4, stronger effect = lower value 0.981 | S. cerevisiae deletion strains, locus YNL307C, strain MCK1, stronger effect = lower value 0.948 | S. cerevisiae deletion strains, locus YNL322C, strain KRE1 (second series), stronger effect = lower value 0.992 | S. cerevisiae deletion strains, locus YNL322C, strain KRE1, stronger effect = lower value 0.999 | S. cerevisiae deletion strains, locus YNR049C, strain mso1, stronger effect = lower value 0.996 | S. cerevisiae deletion strains, locus YNR052C, strain pop2, stronger effect = lower value 0.975 | S. cerevisiae deletion strains, locus YOL006C, strain TOP1, stronger effect = lower value 1.01 | S. cerevisiae deletion strains, locus YOL012C, strain htz1 1.06 | S. cerevisiae deletion strains, locus YOL147C, strain pex11, stronger effect = lower value 0.976 | S. cerevisiae deletion strains, locus YOR001W, strain rrp6, stronger effect = lower value 0.991 | S. cerevisiae deletion strains, locus YOR061W, strain CKA2, stronger effect = lower value 0.981 | S. cerevisiae deletion strains, locus YOR069W, strain VPS5, stronger effect = lower value 0.991 | S. cerevisiae deletion strains, locus YOR070C, strain gyp1, stronger effect = lower value 0.99 | S. cerevisiae deletion strains, locus YOR080W, strain dia2, stronger effect = lower value 0.981 | S. cerevisiae deletion strains, locus YOR083W, strain WHI5, stronger effect = lower value 1 | S. cerevisiae deletion strains, locus YOR106W, strain vam3, stronger effect = lower value 0.986 | S. cerevisiae deletion strains, locus YOR136W, strain idh2, stronger effect = lower value 0.985 | S. cerevisiae deletion strains, locus YOR144C, strain elg1, stronger effect = lower value 0.98 | S. cerevisiae deletion strains, locus YOR184W, strain ser1, stronger effect = lower value 0.994 | S. cerevisiae deletion strains, locus YOR265W, strain rbl2, stronger effect = lower value 0.991 | S. cerevisiae deletion strains, locus YOR270C, strain vph1, stronger effect = lower value 1.02 | S. cerevisiae deletion strains, locus YOR290C, strain snf2, stronger effect = lower value 0.958 | S. cerevisiae deletion strains, locus YOR316C, strain cot1, stronger effect = lower value 0.976 | S. cerevisiae deletion strains, locus YPL051W, strain arl3, stronger effect = lower value 0.99 | S. cerevisiae deletion strains, locus YPL055C, strain LGE1, stronger effect = lower value 1.03 | S. cerevisiae deletion strains, locus YPL078C, strain atp4, stronger effect = lower value 0.995 | S. cerevisiae deletion strains, locus YPL106C, strain sse1, stronger effect = lower value 0.97 | S. cerevisiae deletion strains, locus YPL240C, strain hsp82, stronger effect = lower value 0.988 | S. cerevisiae deletion strains, locus YPL241C, strain CIN2, stronger effect = lower value 0.999 | S. cerevisiae deletion strains, locus YPR119W, strain clb2, stronger effect = lower value 0.985 | S. cerevisiae deletion strains, locus YPR141C, strain kar3, stronger effect = lower value 0.986 | S. cerevisiae deletion strains, locus YPR163C, strain tif3, stronger effect = lower value 0.978 | S. cerevisiae deletion strains, locus YPR167C, strain met16, stronger effect = lower value 0.982 | S. cerevisiae deletion strains, strain wtn01, stronger effect = lower value 0.983 | S. cerevisiae strains, strain wild type, stronger effect = lower value 0.995
